This passage reports activity change, negative = thiol reactive and Potency results from PubChem BioAssay (NCATS).

Results filed as inconclusive are left out. Unmarked numbers belong to inactive results. The source made the active and inactive calls. Calls follow the shape of the dose curve; as a rule, active = well fitted inhibition curve with a large enough effect; inconclusive = small, poorly fitted or top-dose-only effect; inactive = no such curve, though single readings can be large or run the other way.
Potency is read from the fitted curve at half-maximal effect.

This experiment in a line: Primary fluorescence-based thiol-reactive (MSTI) qHTS assay for identification of artifact compounds. (AID 1845221). Also: nearly all actives have a fitted effect of over 65% in size.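 As to activity change, negative = thiol reactive: thiol-reactive compounds lower the probe fluorescence signal.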 As to conditions: MSTI thiol-reactivity probe, 1 h; series mostly up to 53.8 µM. The method, boiled down:
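Curve-fitted percent inhibition (4-parameter Hill) derived from fluorescence, Ex 525/Em 598 nm, scaled with Acetyl-MSTI and MSTI; 1 h incubation at room temperature.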
(qHTS replaces the single test concentration by a dilution series.)
In the case of `CC1(C)CC2C3=CCC4[C@@]5(C)CC[C@H](OC6OCC(O)C(OC7OC(CO)C(O)C(O)C7O)C6O)C(C)(C)C5CC[C@@]4(C)[C@]3(C)C[C@H](O)[C@@]2(CO)[C@H](OC(=O)c2ccccc2)C1` (some centres undefined), the activity change, negative = thiol reactive is 159% [at 11.5 µM].

On to `O=C(O)c1ccncc1Nc1nn(CCN2CCC(F)(F)CC2)c2ccc(F)cc12`, for which the Potency was 1340 nM (active).

Regarding `COc1cc(C)c(C(=O)NC2C(C)OC(OC3CCC(C)C4C3C=C(C)C3/C(C)=C\CC/C(C)=C/C5(C)C=C(C(=O)O)C(C)CC56OC(=O)/C(=C(\O)C34C)C6=O)C(O)C2(C)O)c(O)c1` (centres undefined), the activity change, negative = thiol reactive is 188% [at 11.5 µM]. `C/C=C(/C)C(=O)OC1C2OC2C2(CO2)C2C3OC(=O)C(C)C3CCC12C` (centres undefined): the Potency entry was “inactive”.
